Experimental data published in PubChem BioAssay (NCI).
About 79,000 compounds went through this panel and 15% of them were active in at least one assay; those are over-represented in the sample as a whole. The source made the active and inactive calls. Rule as the data show it: active = growth inhibition above about 70%; inactive = the rest.

Columns and labels:
[1] = NCI Yeast Anticancer Drug Screen. Data for the rad52 strain (AID 147);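 also: 0% = growth of vehicle-treated control cultures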; conditions: S. cerevisiae rad52 mutant growth inhibition, active compounds read high
Procedure, shortened: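 DNA repair-defective yeast; compound exposure; growth scored against vehicle controls.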

[2] = NCI Yeast Anticancer Drug Screen. Data for the wt1 strain (AID 149);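 also: 0% = growth of vehicle-treated wt1 cultures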; conditions: S. cerevisiae wt1 strain (SPY 50644) growth inhibition, active compounds read high
Procedure, shortened: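 wt1 yeast, compound-treated; % growth inhibition vs vehicle control.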

[3] = NCI Yeast Anticancer Drug Screen. Data for the rad50EPP+ strain (AID 151);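 also: 0% = growth of vehicle-treated control cultures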; conditions: S. cerevisiae rad50 mutant strain, active compounds read high
Procedure, shortened: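 rad50EPP+ yeast treated with test compounds. Readout: growth vs vehicle control.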

[4] = NCI Yeast Anticancer Drug Screen. Data for the rad50 strain (AID 155);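 also: 0% = growth of vehicle-only cultures of the same strain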; conditions: S. cerevisiae rad50 strain growth inhibition, active compounds read high
Procedure, shortened: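 Genetically altered yeast (DNA repair pathway); compound treatment; growth inhibition vs vehicle ctrl.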

[5] = NCI Yeast Anticancer Drug Screen. Data for the mec2-1 strain (AID 157); conditions: S. cerevisiae mec2-1 strain, active compounds read high
Procedure, shortened: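 Growth inhibition is read against vehicle-treated controls after compound exposure of the mec2-1 yeast strain, which is defective in DNA damage repair or cell cycle control.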

[6] = NCI Yeast Anticancer Drug Screen. Data for the rad14 strain (AID 159);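 also: 0% = growth of vehicle-treated control cultures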; conditions: S. cerevisiae rad14 strain growth inhibition, active compounds read high
Procedure, shortened: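 Test compounds were applied to a repair-deficient yeast strain. Its growth was then compared with that of cultures given vehicle alone, and inhibition was expressed relative to those controls.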

[7] = NCI Yeast Anticancer Drug Screen. Data for the sgs1 mgt1 strain (AID 161);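 also: 0% = growth of cultures given vehicle only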; conditions: S. cerevisiae sgs1 mgt1 strain, active compounds read high
Procedure, shortened: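 Percent growth inhibition was derived by comparing compound-exposed mutant yeast with vehicle-exposed cultures. The strain carries alterations in DNA damage repair.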

[8] = NCI Yeast Anticancer Drug Screen. Data for the CLN2oe strain (AID 163);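 also: 0% = growth of vehicle-only control cultures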; conditions: S. cerevisiae CLN2oe strain, active compounds read high
Procedure, shortened: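 Compound-treated yeast; growth vs vehicle ctrl = % inhibition. Genetically altered strain (cell-cycle control).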

[9] = NCI Yeast Anticancer Drug Screen. Data for the cln2 rad14 strain (AID 165);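 also: 0% = growth equal to vehicle treated cultures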; conditions: S. cerevisiae cln2 rad14 strain, active compounds read high
Procedure, shortened: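 Growth inhibition, relative to vehicle-treated controls, is the read-out. The test organism is a yeast strain with defined genetic alterations, cln2 rad14.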

[10] = NCI Yeast Anticancer Drug Screen. Data for the bub3 strain (AID 167); conditions: S. cerevisiae bub3 mutant strain, active compounds read high
Procedure, shortened: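 Yeast carrying a defined mutation is treated with each compound, and growth is compared with that of vehicle-exposed cells to give inhibition.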

[11] = NCI Yeast Anticancer Drug Screen. Data for the wt2 strain (AID 169);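 also: 0% = growth of vehicle-treated yeast cultures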; conditions: S. cerevisiae wt2 strain growth inhibition, active compounds read high
Procedure, shortened: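 Compound exposure of yeast; growth compared with vehicle controls; inhibition reported.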

[12] = NCI Yeast Anticancer Drug Screen. Data for the mlh1 strain (AID 171);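 also: 0% = growth of vehicle-treated control cultures of the same strain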; conditions: S. cerevisiae mlh1 strain growth inhibition, active compounds read high
Procedure, shortened: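 Compounds are applied to a genetically altered yeast strain, and its growth is compared with that of vehicle-treated cultures to give percent inhibition.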

[13] = NCI Yeast Anticancer Drug Screen. Data for the mlh1 rad18 strain (AID 175); conditions: S. cerevisiae mlh1 rad18 strain growth inhibition, active compounds read high
Procedure, shortened: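 Cells of a genetically altered yeast strain, deficient in DNA damage repair, were treated with compound. Their growth was then compared with that of vehicle-treated cultures to give inhibition.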

[14] = NCI Yeast Anticancer Drug Screen. Data for the rad18 strain (AID 177); conditions: S. cerevisiae rad18 mutant growth inhibition, active compounds read high
Procedure, shortened: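 Compounds are applied to a repair-deficient yeast strain, and growth is compared with that of vehicle-treated cultures to give percent inhibition.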

[15] = NCI Yeast Anticancer Drug Screen. Data for the mgt1 strain (AID 153); conditions: S. cerevisiae mgt1 mutant growth inhibition, active compounds read high
Procedure, shortened: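 Growth inhibition relative to vehicle controls was scored for the mgt1 yeast strain after compound exposure.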

[16] = NCI Yeast Anticancer Drug Screen. Data for the sgs1 strain (AID 173);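 also: 0% = growth of vehicle-only control cultures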; conditions: S. cerevisiae sgs1 mutant, active compounds read high
Procedure, shortened: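 Compounds applied to genetically altered yeast; growth compared with vehicle-treated cultures to give % inhibition.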

[17] = at 5.0 µM (retest, dose inferred, filed as 0.5)
[18] = at 50.0 µM (retest, dose inferred, filed as 5.0)

Measured: growth inhibition

CC1(C)N=C(N)N=C(N)N1c1cccc(N)c1.[Sn]
inactive: [1]; at 1.2 µM 18% | [1]; at 3.7 µM 21% | [1]; at 11.0 µM 19% | [1]; at 33.0 µM 24% | [1]; at 100.0 µM 43% | [2]; at 1.2 µM 21% | [2]; at 3.7 µM 17% | [2]; at 11.0 µM 17% | [2]; at 33.0 µM 29% | [2]; at 100.0 µM 47% | [3]; at 1.2 µM -2% | [3]; at 3.7 µM -3% | [3]; at 11.0 µM -1% | [3]; at 33.0 µM -5% | [3]; at 100.0 µM -7% | [4]; at 1.2 µM 5% | [4]; at 3.7 µM 6% | [4]; [17] 24% | [4]; at 11.0 µM 6% | [4]; at 33.0 µM 24% | [4]; [18] 36% | [4]; at 50.0 µM 9.35% | [4]; at 100.0 µM 36% | [5]; at 1.2 µM 2% | [5]; at 3.7 µM 6% | [5]; [17] 7% | [5]; at 11.0 µM 2% | [5]; at 33.0 µM 15% | [5]; [18] 28% | [5]; at 50.0 µM -20.9% | [5]; at 100.0 µM 33% | [6]; at 1.2 µM 5% | [6]; at 3.7 µM 9% | [6]; at 11.0 µM 7% | [6]; at 33.0 µM 18% | [6]; at 100.0 µM 34% | [7]; [17] 45% | [7]; at 50.0 µM 1.7% | [8]; at 1.2 µM -10% | [8]; at 3.7 µM -1% | [8]; at 11.0 µM -3% | [8]; at 33.0 µM -2% | [8]; at 100.0 µM -7% | [9]; [17] 5% | [9]; [18] 28% | [9]; at 50.0 µM -12.1% | [10]; at 1.2 µM -8% | [10]; at 3.7 µM -13% | [10]; [17] 9% | [10]; at 11.0 µM -18% | [10]; at 33.0 µM 4% | [10]; [18] 29% | [10]; at 50.0 µM 5.75% | [10]; at 100.0 µM 17% | [11]; at 1.2 µM -3% | [11]; at 3.7 µM -4% | [11]; at 11.0 µM -1% | [11]; at 33.0 µM 0% | [11]; at 100.0 µM 1% | [12]; at 1.2 µM 11% | [12]; at 3.7 µM 22% | [12]; at 11.0 µM 16% | [12]; at 33.0 µM 29% | [12]; at 100.0 µM 44% | [13]; [17] 43% | [13]; at 50.0 µM -49.6% | [14]; at 1.2 µM -3% | [14]; at 3.7 µM 2% | [14]; at 11.0 µM 4% | [14]; at 33.0 µM 17% | [14]; at 100.0 µM 35%
active: [7]; [18] 90% | [13]; [18] 78%

O=Cc1ccc(C(F)(F)F)cc1.[C-]#[O+].[C-]#[O+].[C-]#[O+].[Cr]
active: [1]; at 100.0 µM 70% | [4]; [18] 75% | [7]; [18] 81% | [7]; at 50.0 µM 78.5% | [13]; [18] 78%
inactive: [1]; at 1.2 µM 9% | [1]; at 3.7 µM 17% | [1]; at 11.0 µM 39% | [1]; at 33.0 µM 65% | [2]; at 1.2 µM 0% | [2]; at 3.7 µM 2% | [2]; at 11.0 µM 8% | [2]; at 33.0 µM 15% | [2]; at 100.0 µM 17% | [3]; at 1.2 µM 12% | [3]; at 3.7 µM 20% | [3]; at 11.0 µM 37% | [3]; at 33.0 µM 46% | [3]; at 100.0 µM 33% | [15]; at 1.2 µM 1% | [15]; at 3.7 µM 1% | [15]; at 11.0 µM 20% | [15]; at 33.0 µM 11% | [15]; at 100.0 µM 17% | [4]; at 1.2 µM 6% | [4]; at 3.7 µM 11% | [4]; [17] 3% | [4]; at 11.0 µM 23% | [4]; at 33.0 µM 38% | [4]; at 50.0 µM 67.8% | [4]; at 100.0 µM 40% | [5]; at 1.2 µM 5% | [5]; at 3.7 µM 2% | [5]; [17] -7% | [5]; at 11.0 µM 5% | [5]; at 33.0 µM 8% | [5]; [18] 47% | [5]; at 50.0 µM 61.6% | [5]; at 100.0 µM 14% | [6]; at 1.2 µM 6% | [6]; at 3.7 µM 8% | [6]; at 11.0 µM 15% | [6]; at 33.0 µM 30% | [6]; at 100.0 µM 30% | [7]; [17] -18% | [9]; [17] -15% | [9]; [18] 58% | [9]; at 50.0 µM 63.6% | [10]; at 1.2 µM -7% | [10]; at 3.7 µM -1% | [10]; [17] -18% | [10]; at 11.0 µM 12% | [10]; at 33.0 µM 21% | [10]; [18] -7% | [10]; at 50.0 µM 66.2% | [10]; at 100.0 µM 31% | [11]; at 1.2 µM 3% | [11]; at 3.7 µM 8% | [11]; at 11.0 µM 23% | [11]; at 33.0 µM 39% | [11]; at 100.0 µM 33% | [12]; at 1.2 µM -1% | [12]; at 3.7 µM -4% | [12]; at 11.0 µM 7% | [12]; at 33.0 µM 8% | [12]; at 100.0 µM 7% | [16]; at 1.2 µM 12% | [16]; at 3.7 µM 11% | [16]; at 11.0 µM 40% | [16]; at 33.0 µM 62% | [16]; at 100.0 µM 64% | [13]; [17] 11% | [13]; at 50.0 µM 63.3% | [14]; at 1.2 µM 1% | [14]; at 3.7 µM 3% | [14]; at 11.0 µM 20% | [14]; at 33.0 µM 40% | [14]; at 100.0 µM 62%
